Test results as given in the supplement of paper PMC8285479.
Counter-ions that a name gives are not always drawn. ± gives the standard deviation of the averaged measurements. The full ranking holds about 1,900 compounds; the median of “normalised cell viability (NPI; 0 = phenylarsine oxide control, 1 = DMSO control)” is about 1, and the lowest 2% start at about 0.039. For the sample, the lowest values were picked, then their nearest neighbours and some compounds at random.

Test system: NCI-H1944
Assay: normalised cell viability (NPI; 0 = phenylarsine oxide control, 1 = DMSO control) (fraction of DMSO control); NCI-H1944 is a non-small cell lung cancer line; higher = more viable cells (less compound toxicity)
Settings: 6 days
[1] = glucocorticoid arm: hydrocortisone 2.75 uM co-treatment, compound 1 µM
[2] = glucocorticoid arm: hydrocortisone 2.75 uM co-treatment, compound 5 µM
[3] = glucocorticoid arm: hydrocortisone 2.75 uM pre-treated 2 days and continued, compound 1 µM
[4] = glucocorticoid arm: hydrocortisone 2.75 uM pre-treated 2 days and continued, compound 5 µM
[5] = glucocorticoid arm: vehicle, compound 1 µM
[6] = glucocorticoid arm: vehicle, compound 5 µM
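Further: CTB read-out in 384-well plates, triplicate wells, NPI normalised per plate against 1 µM phenylarsine oxide (0) and 0.1% DMSO (1) controls.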

With `CC(C)NCC(O)COc1ccc(CC(N)=O)cc1` (racemic) [(±)-Atenolol] the normalised cell viability [1] was 0.987 ± 0.007, the normalised cell viability [2] was 1.001 ± 0.0085 and the normalised cell viability [3] was 1.003 ± 0.0064. The normalised cell viability [4] was 1.02 ± 0.021, the normalised cell viability [5] was 1.005 ± 0.0092 and the normalised cell viability [6] was 1.01.

`NC(C(=O)O)C(O)C(=O)O` (racemic) [DL-threo-beta-hydroxyaspartic acid] was tested, and the normalised cell viability [1] was 1.01 ± 0.011, the normalised cell viability [2] was 1.01 ± 0.028 and the normalised cell viability [3] was 1.01 ± 0.022. It also gave a normalised cell viability [4] of 1.01 ± 0.018, a normalised cell viability [5] of 1.003 ± 0.0061 and a normalised cell viability [6] of 1.001 ± 0.0081.

`CCCN(CCc1ccccc1)C1CCc2c(O)cccc2C1` (racemic) [(±)-PPHT hydrochloride] was tested, and the normalised cell viability [1] was 0.986 ± 0.011, the normalised cell viability [2] was 0.969 ± 0.03 and the normalised cell viability [3] was 1.05 ± 0.078. The normalised cell viability [4] was 0.966 ± 0.02, the normalised cell viability [5] was 1.007 ± 0.0058 and the normalised cell viability [6] was 1.003 ± 0.0058.

`Cl.N[C@@H](CCC(=O)O)C(=O)O` [L-Glutamic acid hydrochloride] gave a normalised cell viability [1] of 1.013 ± 0.0058, a normalised cell viability [2] of 1 ± 0.029 and a normalised cell viability [3] of 1.013 ± 0.0058. The normalised cell viability [4] was 0.989 ± 0.027, the normalised cell viability [5] was 1.023 ± 0.0058 and the normalised cell viability [6] was 1.02 ± 0.01.

Work on `Clc1ccc(C(c2ccc(Cl)cc2)[n+]2ccn(CC(OCc3ccc(Cl)cc3Cl)c3ccc(Cl)cc3Cl)c2)cc1` (configuration not stated) [Calmidazolium chloride] yielded a normalised cell viability [1] of 0.974 ± 0.035, a normalised cell viability [2] of 0.00138 ± 0.00076 and a normalised cell viability [3] of 0.993 ± 0.012. It also gave a normalised cell viability [4] of -0.000224 ± 0.0015, a normalised cell viability [5] of 1.002 ± 0.0072 and a normalised cell viability [6] of 0.00119 ± 0.00017.

`CN(CC[C@@H](Oc1ccc(C(F)(F)F)cc1)c1ccccc1)CC(=O)[O-].[Li+]` gave a normalised cell viability [1] of 0.992 ± 0.0046, a normalised cell viability [2] of 0.989 ± 0.011 and a normalised cell viability [3] of 0.99 ± 0.014. The normalised cell viability [4] was 0.998 ± 0.018, the normalised cell viability [5] was 0.979 ± 0.016 and the normalised cell viability [6] was 0.9777 ± 0.0035.

Compound `NCCC[C@](N)(C(=O)O)C(F)F` (racemic) [DL-alpha-Difluoromethylornithine hydrochloride] has a normalised cell viability [1] of 0.9853 ± 0.0063, a normalised cell viability [2] of 0.923 ± 0.021 and a normalised cell viability [3] of 0.9873 ± 0.0064. It also gave a normalised cell viability [4] of 0.932 ± 0.011, a normalised cell viability [5] of 0.9863 ± 0.0055 and a normalised cell viability [6] of 0.9817 ± 0.0032.

Compound `O=C(CCCN1C(=O)c2cccc3cccc(c23)C1=O)NO` [Nullscript] has a normalised cell viability [1] of 0.981 ± 0.011, a normalised cell viability [2] of 0.961 ± 0.029 and a normalised cell viability [3] of 1 ± 0.012. The normalised cell viability [4] was 0.987 ± 0.018, the normalised cell viability [5] was 1 ± 0.0082 and the normalised cell viability [6] was 1.01 ± 0.014.

In the case of `c1cc(CN2CCCNCCNCCCNCC2)ccc1CN1CCCNCCNCCCNCC1` [Plerixafor], the normalised cell viability [1] is reported as 1 ± 0.018, the normalised cell viability [2] is reported as 1 ± 0.017 and the normalised cell viability [3] is reported as 1.01 ± 0.011. For the same compound, the normalised cell viability [4] was 0.996 ± 0.016, the normalised cell viability [5] was 1.006 ± 0.0063 and the normalised cell viability [6] was 1.01 ± 0.013.

`CNCc1ccc(-c2[nH]c3cc(F)cc4c3c2CCNC4=O)cc1` was tested, and the normalised cell viability [1] was 0.982 ± 0.0036, the normalised cell viability [2] was 1 ± 0.071 and the normalised cell viability [3] was 0.968 ± 0.0095. For the same compound, the normalised cell viability [4] was 1.01 ± 0.022, the normalised cell viability [5] was 0.989 ± 0.013 and the normalised cell viability [6] was 0.948 ± 0.022.

`CCCCc1nc2cc(/C=C/C(=O)NO)ccc2n1CCN(CC)CC` [Pracinostat (SB939)] was tested, and the normalised cell viability [1] was 0.9753 ± 0.004, the normalised cell viability [2] was 0.00959 ± 0.0058 and the normalised cell viability [3] was 1 ± 0.0095. The normalised cell viability [4] was 0.0658 ± 0.0071, the normalised cell viability [5] was 0.686 ± 0.077 and the normalised cell viability [6] was 0.000852 ± 0.0004.

Compound `Nc1ncnc2c1c(-c1cccc(OCc3ccccc3)c1)cn2C1CC(CN2CCC2)C1` (configuration not stated) has a normalised cell viability [1] of 0.457 ± 0.025, a normalised cell viability [2] of 0.366 ± 0.021 and a normalised cell viability [3] of 0.596 ± 0.0046. It also gave a normalised cell viability [4] of 0.436 ± 0.062, a normalised cell viability [5] of 0.939 ± 0.013 and a normalised cell viability [6] of 0.776 ± 0.039.

In the case of `O=C(NCCO)c1ccc2c(c1)nc(Nc1cccc(Cl)c1)c1ccncc12` [CK2 Inhibitor 2], the normalised cell viability [1] is reported as 1.02 ± 0.022, the normalised cell viability [2] is reported as 0.854 ± 0.028 and the normalised cell viability [3] is reported as 1.03 ± 0.015. It also gave a normalised cell viability [4] of 1.07 ± 0.021, a normalised cell viability [5] of 1.001 ± 0.0081 and a normalised cell viability [6] of 0.567 ± 0.033.

`COc1cccc2c1C(=O)c1c(O)c3c(c(O)c1C2=O)C[C@@](O)(C(C)=O)C[C@@H]3O[C@H]1C[C@H](N)[C@H](O)[C@H](C)O1` [Daunorubicin hydrochloride; Daunorubicin HCl] gave a normalised cell viability [1] of 0.0398 ± 0.0066, a normalised cell viability [2] of 1.05 ± 0.011 and a normalised cell viability [3] of 0.587 ± 0.027. For the same compound, the normalised cell viability [4] was 1.013 ± 0.0058, the normalised cell viability [5] was 0.0031 ± 0.0017 and the normalised cell viability [6] was 1.007 ± 0.0058.

`COc1cccc2c1C(=O)c1c(O)c3c(c(O)c1C2=O)C[C@@](O)(C(=O)CO)C[C@@H]3O[C@H]1C[C@H](N)[C@H](O)[C@H](C)O1` [Doxorubicin hydrochloride; 4'-Epiadriamycin; Doxorubicin HCl] showed a normalised cell viability [1] of 0.454 ± 0.36, a normalised cell viability [2] of 0.288 ± 0.3 and a normalised cell viability [3] of 0.754 ± 0.26. The normalised cell viability [4] was 0.484 ± 0.48, the normalised cell viability [5] was 0.178 ± 0.17 and the normalised cell viability [6] was 0.129 ± 0.14.

Work on `CC(=O)[C@]1(O)Cc2c(O)c3c(c(O)c2[C@@H](O[C@H]2C[C@H](N)[C@H](O)[C@H](C)O2)C1)C(=O)c1ccccc1C3=O` [Idarubicin hydrochloride] yielded a normalised cell viability [1] of 0.00497 ± 0.00094, a normalised cell viability [2] of 0.0017 ± 0.0005 and a normalised cell viability [3] of 0.00532 ± 0.0009. It also gave a normalised cell viability [4] of 0.024 ± 0.0063, a normalised cell viability [5] of 0.00471 ± 0.00071 and a normalised cell viability [6] of 0.00231 ± 0.00037.

Work on `CC(=O)[C@]1(O)Cc2c(O)c3c(c(O)c2[C@@H](O[C@H]2C[C@H](N)[C@H](O)[C@H](C)O2)C1)C(=O)c1ccccc1C3=O` [Idarubicin hydrochloride; Idarubicin; 4-DMD HCl] yielded a normalised cell viability [1] of 0.0183 ± 0.0037, a normalised cell viability [2] of 1.06 ± 0.026 and a normalised cell viability [3] of 0.0494 ± 0.0094. It also gave a normalised cell viability [4] of 1.033 ± 0.0058, a normalised cell viability [5] of 0.00163 ± 0.00068 and a normalised cell viability [6] of 1.006 ± 0.0075.

`CCCCC(=O)OCC(=O)[C@]1(O)Cc2c(O)c3c(c(O)c2[C@@H](O[C@H]2C[C@H](NC(=O)C(F)(F)F)[C@H](O)[C@H](C)O2)C1)C(=O)c1c(OC)cccc1C3=O` [Valrubicin] showed a normalised cell viability [1] of 0.665 ± 0.04, a normalised cell viability [2] of 0.868 ± 0.016 and a normalised cell viability [3] of 0.973 ± 0.016. It also gave a normalised cell viability [4] of 0.982 ± 0.017, a normalised cell viability [5] of 0.228 ± 0.017 and a normalised cell viability [6] of 0.374 ± 0.0045.

With `NC(CCCP(=O)(O)O)C(=O)O` (racemic) [(±)-2-Amino-5-phosphonopentanoic acid] the normalised cell viability [1] was 0.987 ± 0.0072, the normalised cell viability [2] was 0.9967 ± 0.0031 and the normalised cell viability [3] was 0.9907 ± 0.0083. For the same compound, the normalised cell viability [4] was 0.993 ± 0.0028, the normalised cell viability [5] was 0.98 ± 0.0056 and the normalised cell viability [6] was 0.9857 ± 0.0098.

`N[C@@H](CCC(=O)N[C@@H](CSN=O)C(=O)NCC(=O)O)C(=O)O` [S-Nitrosoglutathione] gave a normalised cell viability [1] of 1.003 ± 0.0058, a normalised cell viability [2] of 1.02 ± 0.025 and a normalised cell viability [3] of 1.02. The normalised cell viability [4] was 1.04 ± 0.064, the normalised cell viability [5] was 0.9933 ± 0.0035 and the normalised cell viability [6] was 1 ± 0.014.

In the case of `c1ccc2c(c1)CC(N1CCN(c3cccc4c3OCCO4)CC1)C2`, the normalised cell viability [1] is reported as 0.988 ± 0.019, the normalised cell viability [2] is reported as 0.9857 ± 0.0084 and the normalised cell viability [3] is reported as 0.995 ± 0.015. For the same compound, the normalised cell viability [4] was 1.03 ± 0.081, the normalised cell viability [5] was 1.003 ± 0.0058 and the normalised cell viability [6] was 1.02 ± 0.011.

`Nc1nccc2c1ncn2[C@@H]1O[C@H](CO)[C@@H](O)[C@H]1O` [3-deazaadenosine] gave a normalised cell viability [1] of 0.989 ± 0.0099, a normalised cell viability [2] of 0.973 ± 0.025 and a normalised cell viability [3] of 0.996 ± 0.012. The normalised cell viability [4] was 0.981 ± 0.011, the normalised cell viability [5] was 0.9687 ± 0.0035 and the normalised cell viability [6] was 0.968 ± 0.0062.
